According to PubChem BioAssay (Tox21):
Values joined by “and” are separate entries in the source; they are usually repeats but may differ in a detail not shown here. Equal values may be shown once. Inconclusive results are not listed. Entries that show only a call come without a potency. Active and inactive are the calls of the source. Unless noted, calls follow the shape of the dose curve; as a rule, active = well fitted curve in the direction sought with a large enough effect in the repeat runs; inconclusive = weak or mixed curves; inactive = no such curve, though single readings can be large; an effect the other way counts as inactive or inconclusive.

Key:
[1] = qHTS assay to identify small molecule antagonists of the estrogen related receptor (ERR) signaling pathway from Tox21 library (AID 1224848); also: nearly all actives have a fitted effect of over 50% in size; also: potency is read from the fitted curve at half-maximal effect
Outline: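 Cells: ERR line, 2,000/well; 6 h preincubation 37 C/5% CO2. Cpd in DMSO via pin tool; 18 h, 37 C. ONE-Glo, 30 min RT, luminescence.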

[2] = qHTS assay to identify small molecule agonists of the estrogen related receptor (ERR) signaling pathway from Tox21 library (AID 1224849; calls by dose curve; also: nearly all actives have a fitted effect of over 15% in size); conditions: ERR reporter cell line, ONE-Glo luciferase, 18 h; at 92.4 µM (top of the series) unless noted
Outline: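 ERR cells, 6 h pre-incubation 37 C/5% CO2; cpd in DMSO pinned; 18 h 37 C; ONE-Glo added, 30 min RT; luminescence read. Agonist mode, qHTS.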

[3] = A CellTox Green Cytotoxicity Assay to monitor cytotoxicity in HEK293 cells - 0 hour (AID 1224869); also: nearly all actives have a fitted effect of over 50% in size
Outline: (§1)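 Nonlytic real-time cytotoxicity: HEK293 + CellTox Green reagent plated, 5 h preincubation, pintool compound addition (23 nL in DMSO), 37 C for 40 h, fluorescence measured at successive time points.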

[4] = qHTS RealTime-Glo MT Cell Viability Assay in HepG2 cells - 40 hour (AID 1224870); also: nearly all actives have a fitted effect of over 50% in size; also: potency is read from the fitted curve at half-maximal effect
Outline: (§2)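 HepG2 cells mixed with RealTime-Glo MT reagents (NanoLuc plus cell-permeant prosubstrate) were seeded at 600 cells/well, incubated 5 h at 37 C/5% CO2, then pinned with compounds in DMSO; nonlytic luminescence tracked viability during 40 h treatment.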

[5] = A CellTox Green Cytotoxicity Assay to monitor cytotoxicity in HEK293 cells - 40 hour (AID 1224871); also: nearly all actives have a fitted effect of over 45% in size; also: potency is read from the fitted curve at half-maximal effect
Outline: as §1

[6] = qHTS RealTime-Glo MT Cell Viability Assay in HepG2 cells - 8 hour (AID 1224873); also: nearly all actives have a fitted effect of over 55% in size; also: potency is read from the fitted curve at half-maximal effect
Outline: as §2

[7] = qHTS RealTime-Glo MT Cell Viability Assay in HEK293 cells - 40 hour (AID 1224874); conditions: RealTime-Glo luminescence; max response: active compounds read low; also: nearly all actives have a fitted effect of over 50% in size; also: potency is read from the fitted curve at half-maximal effect
Outline: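 Cells were seeded together with NanoLuc luciferase and a prosubstrate that viable cells reduce to a luciferase substrate. After a 5 h incubation at 37 C/5% CO2, compounds were added and luminescence was measured repeatedly during 40 h of treatment.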

[8] = A CellTox Green Cytotoxicity Assay to monitor cytotoxicity in HEK293 cells - 24 hour (AID 1224875); also: nearly all actives have a fitted effect of over 45% in size
Outline: as §1

[9] = A CellTox Green Cytotoxicity Assay to monitor cytotoxicity in HepG2 cells - 16 hour (AID 1224876); also: nearly all actives have a fitted effect of over 45% in size; also: potency is read from the fitted curve at half-maximal effect
Outline: (§3)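 Read-out is fluorescence of a cyanine dye excluded from live cells that stains DNA of dead HepG2 cells, with signal proportional to cytotoxicity. Plates were read at 0, 8, 16, 24, 32 and 40 h after compound addition.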

[10] = qHTS assay to identify small molecule agonists of H2AX (AID 1224845; active = well fitted activation curve with a large enough effect in the signal ratio in the repeat runs, not every such curve was filed as active; the % refers to the signal ratio)
Outline: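 Wild-type CHO-K1 cells plated overnight, then exposed 3 hr at 37C to compounds at 15 concentrations (0.76% DMSO). Lysed, then HTRF anti-pH2AX(S139)-cryptate/anti-H2AX-d2 detection after 24 hr at room temperature; emissions 665 and 620 nm.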

[11] = qHTS RealTime-Glo MT Cell Viability Assay in HepG2 cells - 24 hour (AID 1224867); also: nearly all actives have a fitted effect of over 50% in size; also: potency is read from the fitted curve at half-maximal effect
Outline: (§4)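 HepG2 cells (600/well) were dispensed with RealTime-Glo reagents, incubated 5 h at 37 °C, then treated with compounds in DMSO for up to 40 h. Nonlytic NanoLuc luminescence reflecting viable cells was read at each stated time point.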

[12] = qHTS RealTime-Glo MT Cell Viability Assay in HEK293 cells - 16 hour (AID 1224872); also: nearly all actives have a fitted effect of over 50% in size; also: potency is read from the fitted curve at half-maximal effect
Outline: (§5)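 HEK293 cells seeded with NanoLuc/prosubstrate reagent, rested 5 h at 37 C, then dosed and kept at 37 C up to 40 h. Nonlytic real-time luminescence from viable cells read at 0, 8, 16, 24, 32 and 40 h.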

[13] = qHTS RealTime-Glo MT Cell Viability Assay in HepG2 cells - 32 hour (AID 1224877); also: nearly all actives have a fitted effect of over 55% in size; also: potency is read from the fitted curve at half-maximal effect
Outline: as §4

[14] = A CellTox Green Cytotoxicity Assay to monitor cytotoxicity in HepG2 cells - 24 hour (AID 1224878); also: nearly all actives have a fitted effect of over 45% in size; also: potency is read from the fitted curve at half-maximal effect
Outline: as §3

[15] = qHTS assay to identify small molecule agonists of H2AX - cell viability counter screen (AID 1224847; calls by dose curve; also: nearly all actives have a fitted effect of over 30% in size; also: potency is read from the fitted curve at half-maximal effect)
Outline: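 Read-out: CellTiter-Glo luminescence, 30 min RT. Cells: wild-type CHO-K1, 1000/well, 10% FBS, plated overnight at 37C. Treatment: 15 concentrations, 3 hr, 37C, 0.76% DMSO.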

[16] = qHTS RealTime-Glo MT Cell Viability Assay in HEK293 cells - 32 hour (AID 1224868); also: nearly all actives have a fitted effect of over 50% in size; also: potency is read from the fitted curve at half-maximal effect
Outline: as §5

[17] = qHTS assay to identify small molecule agonists of the hypoxia (HIF-1) signaling pathway (AID 1224846; active = well fitted activation curve with a large enough effect in the signal ratio in the repeat runs, not every such curve was filed as active; the % refers to the signal ratio)
Outline: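 Cell line: CellSensor HRE-bla ME-180; 2,000 cells/well; 0.5% dialyzed FBS; 5 h preincubation; DMSO compound pin transfer; 17 h, 37C, 5% CO2; CCF4-AM added; bla FRET signal scored for activation.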

[18] = A CellTox Green Cytotoxicity Assay to monitor cytotoxicity in HepG2 cells - 40 hour (AID 1224879); also: nearly all actives have a fitted effect of over 40% in size; also: potency is read from the fitted curve at half-maximal effect
Outline: as §3

[19] = qHTS assay to identify small molecule agonists of the hypoxia (HIF-1) signaling pathway - cell viability counter screen (AID 1224844; calls by dose curve; also: nearly all actives have a fitted effect of over 50% in size; also: potency is read from the fitted curve at half-maximal effect)
Outline: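 ME-180 HRE-bla cells, 2,000/well, 0.5% dialyzed FBS; 5 hr settle, 17 hr compound at 37C/5% CO2; CCF4-AM reporter read first, then CellTiter-Glo luminescence after 30 min RT.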

Row | Compound | Potency [1] | activity change, positive = activation [2] | Potency [3] | Potency [4] | Potency [5] | Potency [6] | Potency [7] | Potency [8] | Potency [9] | Potency [10] | Potency [11] | Potency [12] | Potency [13] | Potency [14] | Potency [15] | Potency [16] | max response [7] | outcome [17] | Potency [18] | Potency [19]
1 | C/C(=C\c1ccccc1)[N+](=O)[O-] | 24.3 µM (active) | -68.3% (inactive) | inactive | 21.9 µM (active) | 9.77 µM (active) | inactive | 11 µM (active) | inactive | inactive |  |  |  |  |  |  |  |  |  |  | 
2 | CN1C(=O)C(O)N=C(c2ccccc2)c2cc(Cl)ccc21 (stereo not given) | inactive | -0.379% (inactive) | inactive |  | inactive | inactive |  | inactive | inactive | inactive | inactive | inactive | inactive | inactive |  |  |  |  |  | 
3 | O=C=Nc1ccc(Cl)cc1 |  |  | inactive |  | inactive | inactive |  | inactive | inactive | inactive | inactive | inactive | inactive | inactive | inactive | inactive | -3% (inactive) |  |  | 
4 | CCCCC(O)(Cn1cncn1)c1ccc(Cl)cc1Cl (stereo not given) | 38.5 µM (active) | -59.1% (inactive) | inactive |  | 54.9 µM (active) |  | 43.6 µM (active) |  |  | inactive |  | 43.6 µM (active) |  | 43.6 µM (active) | 113 µM (active) | 38.9 µM (active) |  | inactive |  | 
5 | COC(=O)C(Br)CBr (stereo not given) | inactive | -11.9% (inactive) | inactive |  | inactive | inactive |  | inactive | inactive | inactive | inactive | inactive | inactive | inactive | inactive | inactive | -3.92% (inactive) |  | inactive | 
6 | C=CC[C@]1(O)CC[C@H]2[C@@H]3CCC4=CC(=O)CCC4=C3C=C[C@@]21C |  | -61.2% [at 42.5 µM] (inactive) | inactive |  |  |  | 19 µM (active) | inactive | inactive |  |  | 19 µM (active) |  | inactive | 39.1 µM (active) | 16.9 µM (active) |  |  | inactive | 
7 | COCCOCCO | inactive | 18.2% (active) | inactive | inactive | inactive | inactive |  | inactive | inactive |  | inactive | inactive | inactive | inactive |  | inactive |  |  | inactive | 
8 | Cc1c(F)c(F)c(COC(=O)C2C(/C=C(\Cl)C(F)(F)F)C2(C)C)c(F)c1F (stereo not given) |  |  | inactive |  | inactive | inactive |  | inactive | inactive | inactive | inactive | inactive | inactive | inactive |  | inactive | 6.54% (inactive) |  | inactive | 
9 | IC(I)=C(I)I | 19.3 µM (active) | -75.2% (inactive) | inactive | 0.347 µM (active) | 54.9 µM (active) | 1.55 µM (active) | 6.16 µM (active) |  | 24.5 µM (active) |  | 0.549 µM (active) | 9.77 µM (active) | 0.436 µM (active) | 19.5 µM (active) | 31.8 µM (active) | 6.92 µM (active) |  |  | 12.3 µM (active) | 
10 | O=S1(=O)OC(c2cc(Br)c(O)c(Br)c2)(c2cc(Br)c(O)c(Br)c2)c2ccccc21 |  |  | inactive | inactive | inactive | inactive |  | inactive | inactive |  | inactive | inactive | inactive | inactive | 8.23 µM (active) | inactive | 11.5% (inactive) | inactive | inactive | 6.34 µM (active)
11 | [CH3][Sn]([CH3])([Cl])[Cl] | 69.7 µM (active) and 61.1 µM (active) | -70.4% (inactive) and -43.3% (inactive) | inactive | inactive | inactive | inactive |  | inactive | inactive | inactive | inactive |  | inactive | inactive |  |  |  |  |  | 
12 | Nc1ccc(N=Nc2ccc(-c3ccc(N=Nc4c(S(=O)(=O)O)cc5cc(S(=O)(=O)O)c(N=Nc6ccccc6)c(O)c5c4N)cc3)cc2)c(N)c1 |  |  | inactive | inactive | inactive | inactive |  | inactive | inactive |  | inactive | inactive | inactive | inactive |  | inactive | 23.2% (inactive) | inactive | inactive | inactive
13 | CN(C)c1ccc(N(C)C)cc1 |  |  | inactive | inactive | inactive | inactive |  | inactive | inactive |  | inactive | inactive | inactive | inactive |  |  |  | inactive | inactive | 
14 | Cc1ccc(-c2c(Cl)nc(C#N)n2S(=O)(=O)N(C)C)cc1 |  |  | inactive | inactive | inactive | inactive |  | inactive | inactive | inactive | inactive | inactive | inactive | inactive | inactive |  |  |  |  | 
15 | C/C=C/C=O |  |  | inactive | inactive | inactive | inactive |  | inactive | inactive | inactive | inactive | inactive | inactive | inactive |  | inactive | 5.18% (inactive) | inactive | inactive | 
